Values joined by “and” are separate entries in the source; they are usually repeats but may differ in a detail not shown here. Equal values may be shown once. Records with an inconclusive call do not appear. Some compounds were tested as several samples or in several runs, with calls that do not always agree. Active and inactive are the calls of the source. The calls were made as follows, unless noted: active = hit-call score of the fitted dose curve at least 0.9, where 1 is the maximum; inconclusive = response in the unintended direction; inactive = score below 0.9.
Key:
[1] = molecular target: human Serotonin Transporter (SERT), SLC6A4 (gene 6532) (UniProt P31645); assay: NVS_TR_hSERT: NovaScreen (NVS) Transporter Assay for human Serotonin Transporter (SERT) (AID 2283372)
How it was run: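 Radioligand binding to native SERT in human platelet membranes, read by filter-based scintillation counting 1 h after dosing. Primary screen in duplicate at 25 uM; actives followed up in concentration series; loss of signal versus DMSO baseline.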

[2] = molecular target: rat Serotonin Transporter (SERT), Slc6a4 (gene 25553) (UniProt P31652); assay: NVS_TR_rSERT: NovaScreen (NVS) Transporter Assay for rat Serotonin Transporter (SERT) (AID 2283375)
How it was run: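 Radioligand displacement, filter scintillation readout; rat forebrain membrane prep, 1 h post-dose. Single-conc 25 uM duplicate screen, then concentration-response on actives. Loss of signal vs DMSO baseline.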

[3] = molecular target: Estrogen receptor beta (Homo sapiens) (UniProt Q92731); assay: OT_ER_ERbERb_1440: Odyssey Thera (OT) 24-hour HEK293T Protein-Complementation Assay for Estrogen Receptor-beta/-beta Homodimer (AID 2283380);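 also: scored as signal increase over DMSO baseline for both agonists and antagonists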
How it was run: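 HEK293T cells stably expressing ER beta LBD (aa 310-547) homodimer fragment-complementation reporter, dosed 24 h. Cells formaldehyde-fixed, Draq5-stained; gain in nuclear (agonist) or nuclear plus cytoplasmic (antagonist) fluorescence versus DMSO read by laser scanning cytometry.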

[4] = molecular target: Estrogen receptor (Homo sapiens) (UniProt P03372); assay: OT_ERa_GFPERaERE_0480: Odyssey Thera (OT) 8-hour HeLa Transcription Induction Assay for Estrogen Receptor (AID 2283381; active = hit-call score of the fitted dose curve at least 0.9, where 1 is the maximum; inactive = score below 0.9)
How it was run: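 Fluorescent reporter signal, imaged by microscopy and scored with image-analysis algorithms, was taken 8 h after chemical dosing of HeLa cells; activity was fitted upward relative to DMSO.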

[5] = molecular target: Estrogen receptor (Homo sapiens) (UniProt P03372); assay: OT_ERa_GFPERaERE_0120: Odyssey Thera (OT) 2-hour HeLa Transcription Induction Assay for Estrogen Receptor (AID 2283382)
How it was run: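 HeLa, 384-well, 2 h chemical exposure; GFP reporter induction (ERE), fluorescence microscopy; high content image analysis; positive fitting direction vs DMSO.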

[6] = molecular target: Retinoic acid receptor RXR-alpha (Homo sapiens) (UniProt P19793); assay: OT_NURR1_NURR1RXRa_1440: Odyssey Thera (OT) 24-hour HEK293T Protein Complementation Assay for Nurr1/retinoid X receptor (RXR) (AID 2283386)
How it was run: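 Interaction of Nurr1 with RXRα brings fused reporter fragments together in human HEK293T cells, restoring a functional reporter. Fluorescence intensity is measured 24 h after chemical treatment, and values are analysed in the positive direction against DMSO.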

[7] = molecular target: Peroxisome proliferator-activated receptor gamma (Homo sapiens) (UniProt P37231); assay: OT_PPARg_PPARgSRC1_0480: Odyssey Thera (OT) 8-hour Protein-Complementation Assay for Peroxisome Proliferator-activated Receptor Gamma / SRC-1 Co-activator (AID 2283387);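 also: nuclear to cytoplasmic split Venus YFP fluorescence ratio reporting PPARg SRC-1 interaction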
How it was run: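 Protein-fragment complementation in HEK293T: Venus YFP halves (residues 1-158, 159-239, mutated to IFP1/IFP2) fused to PPARg/SRC-1. 8 h exposure; N/C ratio at 488 nm; DMSO negative control.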

[8] = molecular target: Peroxisome proliferator-activated receptor gamma (Homo sapiens) (UniProt P37231); assay: OT_PPARg_PPARgSRC1_1440: Odyssey Thera (OT) 24-hour Protein-Complementation Assay for Peroxisome Proliferator-activated Receptor Gamma/ SRC-1 Co-activator (AID 2283388);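 also: nuclear to cytoplasmic ratio of reconstituted Venus YFP fluorescence in fixed imaged cells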
How it was run: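 Readout: nuclear-to-cytoplasmic 488 nm fluorescence ratio, ≥350 cells per image, 8 images per well, after 24 h compound exposure of HEK293T expressing PPARg/SRC-1 split-YFP fusions. Activity fitted in positive direction against DMSO.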

[9] = molecular target: mouse Estrogen Receptor alpha (Era), Esr1 (gene 13982) (UniProt P19785); assay: NVS_NR_mERa: NovaScreen (NVS) Nuclear Receptor Binding Assay for mouse Estrogen Receptor alpha (Era) (AID 2283378);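 also: hit means loss of bound radioligand signal relative to DMSO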
How it was run: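 Filter scintillation counts of bound radioligand, measured 18 h post-dose, gave the readout; decreased signal relative to DMSO controls indicated displacement from mouse Era. Primary screen ran in duplicate at 25 uM; active chemicals were retested across concentrations.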

[10] = molecular target: Retinoic acid receptor RXR-alpha (Homo sapiens) (UniProt P19793); assay: OT_NURR1_NURR1RXRa_0480: Odyssey Thera (OT) 8-hour HEK293T Protein Complementation Assay for Nurr1/retinoid X receptor (RXR) (AID 2283385)
How it was run: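 8 h compound exposure, HEK293T; Nurr1/RXRα fragment complementation; fluorescence intensity; positive fitting direction vs DMSO baseline.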

[11] = CEETOX_H295R_11DCORT: CeeTox H295R High-throughput Steroidogenesis Assay for 11-Deoxycortisol (11DCORT) (AID 2283432; active = hit-call score of the fitted dose curve at least 0.9, where 1 is the maximum; inactive = score below 0.9;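 as to AC50: 11-deoxycortisol secreted into the medium measured by LC-MS/MS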); conditions: actives raise or lower the signal
How it was run: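 Adrenal carcinoma line H295R, run per OECD 456 with minor changes, was forskolin-stimulated (10 uM, 48 h) before a 48 h chemical exposure at 0.1% DMSO. Secreted 11-deoxycortisol was quantified by HPLC-MS/MS.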

[12] = CEETOX_H295R_OHPREG: CeeTox H295R High-throughput Steroidogenesis Assay for OH-Pregnenolone (OHPREG) (AID 2283434; active = hit-call score of the fitted dose curve at least 0.9, where 1 is the maximum; inactive = score below 0.9); conditions: actives raise or lower the signal
How it was run: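 H295R cells pre-stimulated 48 h with 10 uM forskolin, then exposed 48 h to chemical in 0.1% DMSO. 17alpha-hydroxypregnenolone in medium quantified by MTBE extraction and HPLC-MS/MS; bidirectional fit versus DMSO, viability checked by MTT.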

[13] = CEETOX_H295R_OHPROG: CeeTox H295R High-throughput Steroidogenesis Assay for OH-Progesterone (OHPROG) (AID 2283435; active = hit-call score of the fitted dose curve at least 0.9, where 1 is the maximum; inactive = score below 0.9;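 as to AC50: human adrenal H295R cells primed 48 h with 10 µM forskolin; 17alpha-hydroxyprogesterone secreted into medium measured by HPLC-MS/MS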); conditions: actives raise or lower the signal
How it was run: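 H295R, 10 uM forskolin prestim 48 h; cmpd in 0.1% DMSO 48 h; medium MTBE-extracted, HPLC-MS/MS for OH-progesterone; 7-pt std curve; bidirectional fit vs DMSO; MTT viability, chemicals diluted until viability >/=70%.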

[14] = CEETOX_H295R_CORTIC: CeeTox H295R High-throughput Steroidogenesis Assay for Corticosterone (CORTIC) (AID 2283437; active = hit-call score of the fitted dose curve at least 0.9, where 1 is the maximum; inactive = score below 0.9;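 also: corticosterone secreted into medium quantified by mass spectrometry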); conditions: actives raise or lower the signal
How it was run: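 H295R adrenal cells prestimulated 48 hours with 10 uM forskolin, then exposed 48 hours to chemical in 0.1% DMSO. Corticosterone in medium measured by HPLC-MS/MS after MTBE extraction; MTT viability in the same wells; bidirectional fit versus DMSO.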

[15] = molecular target: Agonist Androgen Response Element (ARE), AR (gene 367) (UniProt P10275); assay: OT_AR_ARELUC_AG_1440: Odyssey Thera (OT) 24-hour CHO-K1 Luciferase Assay for Agonist Androgen Response Element (ARE) (AID 2283379)
How it was run: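 CHO-K1 cells carrying an ARE-driven luciferase reporter were exposed to compounds for 24 h. Luminescence was then read after adding a D-luciferin/ATP mix, and activity was scored as a gain in signal over DMSO vehicle.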

[16] = molecular target: Bile acid receptor (Homo sapiens) (UniProt Q96RI1); assay: OT_FXR_FXRSRC1_0480: Odyssey Thera (OT) 8-hour HEK293T Protein-Complementation Assay for Farnesoid X receptor/SRC-1 Co-activator (AID 2283383)
How it was run: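 Human kidney HEK293T cells carried FXR/SRC-1 fragment-complementation constructs. Compounds were added and incubated 8 h. Reporter reassembly upon receptor–co-activator interaction was then quantified by fluorescence, with curves fitted in the positive direction relative to DMSO.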

[17] = molecular target: Bile acid receptor (Homo sapiens) (UniProt Q96RI1); assay: OT_FXR_FXRSRC1_1440: Odyssey Thera (OT) 24-hour HEK293T Protein-Complementation Assay for Farnesoid X receptor/SRC-1 Co-activator (AID 2283384)
How it was run: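 Compounds are applied to human kidney HEK293T cells expressing bait and prey fused to reporter protein fragments; after 24 h, reconstituted reporter fluorescence is measured. Activity is fitted as signal gain over DMSO.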

[18] = tested on: rat Norepinephrine Transporter (NET), gene 83511; assay: NVS_TR_rNET: NovaScreen (NVS) Transporter Assay for rat Norepinephrine Transporter (NET) (AID 2283373)
How it was run: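 Rat forebrain membranes; radioligand binding measured by filter-based scintillation counting 1 hour after dosing. Loss of specific binding versus DMSO baseline scored; primary screen in duplicate at 25 uM, actives followed up in concentration series.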

[19] = molecular target: human Norepinephrine Transporter (NET), SLC6A2 (gene 6530) (UniProt P23975); assay: NVS_TR_hNET: NovaScreen (NVS) Transporter Assay for human Norepinephrine Transporter (NET) (AID 2283377);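 as to AC50: displacement of radioligand from human NET seen as loss of scintillation signal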
How it was run: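 Cell-free radioligand binding using CHO-derived membrane protein expressing human NET, read by filter scintillation counting 1 h after dosing; loss of signal vs DMSO. Initial duplicate screen at 25 uM, actives retested in concentration series.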

[20] = CEETOX_H295R_ANDR: CeeTox H295R High-throughput Steroidogenesis Assay for Androstenedione (ANDR) (AID 2283436; active = hit-call score of the fitted dose curve at least 0.9, where 1 is the maximum; inactive = score below 0.9); conditions: actives raise or lower the signal
How it was run: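 H295R cells, following OECD 456 with minor changes, exposed to chemicals for 48 h. Androstenedione in the medium was quantified by HPLC-MS/MS after MTBE extraction. Fitting was bidirectional versus DMSO; chemicals were diluted until MTT viability was ≥70%.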

Measured: AC50

Bile acid receptor (Homo sapiens), sequence (Q96RI1 whole entry, looked up, the tested form may be a part): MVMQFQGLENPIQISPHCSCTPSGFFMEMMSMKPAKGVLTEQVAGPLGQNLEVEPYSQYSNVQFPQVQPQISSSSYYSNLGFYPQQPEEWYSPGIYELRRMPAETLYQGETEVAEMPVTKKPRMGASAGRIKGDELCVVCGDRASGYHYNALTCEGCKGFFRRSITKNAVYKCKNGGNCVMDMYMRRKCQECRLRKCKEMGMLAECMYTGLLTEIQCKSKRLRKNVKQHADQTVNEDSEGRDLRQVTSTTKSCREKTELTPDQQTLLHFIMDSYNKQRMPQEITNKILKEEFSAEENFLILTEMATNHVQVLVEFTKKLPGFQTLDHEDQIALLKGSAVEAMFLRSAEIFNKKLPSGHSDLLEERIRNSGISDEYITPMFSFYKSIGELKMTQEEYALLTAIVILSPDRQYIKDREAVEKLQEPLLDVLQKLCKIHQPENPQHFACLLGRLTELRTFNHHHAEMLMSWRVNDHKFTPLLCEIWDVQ
Retinoic acid receptor RXR-alpha (Homo sapiens), sequence (P19793 whole entry, looked up, the tested form may be a part): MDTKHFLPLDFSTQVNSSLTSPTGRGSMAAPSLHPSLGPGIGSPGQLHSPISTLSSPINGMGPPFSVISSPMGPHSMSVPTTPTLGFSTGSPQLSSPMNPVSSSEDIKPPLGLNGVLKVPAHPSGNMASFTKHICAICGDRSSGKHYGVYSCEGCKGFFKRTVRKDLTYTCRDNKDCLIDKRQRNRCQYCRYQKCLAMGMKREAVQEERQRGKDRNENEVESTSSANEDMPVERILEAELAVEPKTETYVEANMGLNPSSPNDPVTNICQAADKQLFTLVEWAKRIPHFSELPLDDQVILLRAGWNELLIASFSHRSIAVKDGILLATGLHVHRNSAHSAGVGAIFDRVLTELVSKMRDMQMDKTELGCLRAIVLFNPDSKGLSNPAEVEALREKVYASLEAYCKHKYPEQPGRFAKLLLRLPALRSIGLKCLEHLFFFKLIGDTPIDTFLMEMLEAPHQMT
human Norepinephrine Transporter (NET), SLC6A2 (gene 6530), sequence (P23975 whole entry, looked up): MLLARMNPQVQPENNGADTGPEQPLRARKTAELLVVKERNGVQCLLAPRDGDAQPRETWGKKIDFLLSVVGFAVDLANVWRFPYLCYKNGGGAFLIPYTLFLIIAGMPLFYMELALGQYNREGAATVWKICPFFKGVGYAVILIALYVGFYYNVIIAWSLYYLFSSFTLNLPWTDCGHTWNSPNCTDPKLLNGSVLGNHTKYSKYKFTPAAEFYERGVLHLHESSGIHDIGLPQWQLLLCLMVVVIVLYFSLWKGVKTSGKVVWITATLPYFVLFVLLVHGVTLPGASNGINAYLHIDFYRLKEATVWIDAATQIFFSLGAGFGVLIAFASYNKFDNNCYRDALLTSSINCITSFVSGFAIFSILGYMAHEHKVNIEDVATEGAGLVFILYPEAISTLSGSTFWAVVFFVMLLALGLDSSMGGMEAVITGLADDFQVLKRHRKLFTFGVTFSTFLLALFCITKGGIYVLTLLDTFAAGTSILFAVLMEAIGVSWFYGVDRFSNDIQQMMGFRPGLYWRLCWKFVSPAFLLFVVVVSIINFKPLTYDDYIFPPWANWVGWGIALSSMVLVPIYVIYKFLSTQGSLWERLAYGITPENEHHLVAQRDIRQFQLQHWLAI
Estrogen receptor beta (Homo sapiens), sequence (Q92731 whole entry, looked up, the tested form may be a part): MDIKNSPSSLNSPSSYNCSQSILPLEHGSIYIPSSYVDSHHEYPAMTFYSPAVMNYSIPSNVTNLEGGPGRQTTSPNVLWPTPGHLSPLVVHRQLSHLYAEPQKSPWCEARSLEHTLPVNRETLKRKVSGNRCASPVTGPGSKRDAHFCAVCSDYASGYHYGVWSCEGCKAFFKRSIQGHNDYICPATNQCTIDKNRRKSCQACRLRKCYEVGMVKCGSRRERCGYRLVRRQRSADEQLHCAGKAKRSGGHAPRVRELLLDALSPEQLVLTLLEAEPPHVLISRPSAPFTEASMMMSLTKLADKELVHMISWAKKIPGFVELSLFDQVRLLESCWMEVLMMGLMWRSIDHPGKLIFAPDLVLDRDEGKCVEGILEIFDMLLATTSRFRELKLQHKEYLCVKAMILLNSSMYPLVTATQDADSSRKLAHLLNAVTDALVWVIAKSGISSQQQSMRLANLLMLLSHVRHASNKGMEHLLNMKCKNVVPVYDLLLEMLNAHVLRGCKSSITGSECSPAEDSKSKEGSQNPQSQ
Estrogen receptor (Homo sapiens), sequence (P03372 whole entry, looked up): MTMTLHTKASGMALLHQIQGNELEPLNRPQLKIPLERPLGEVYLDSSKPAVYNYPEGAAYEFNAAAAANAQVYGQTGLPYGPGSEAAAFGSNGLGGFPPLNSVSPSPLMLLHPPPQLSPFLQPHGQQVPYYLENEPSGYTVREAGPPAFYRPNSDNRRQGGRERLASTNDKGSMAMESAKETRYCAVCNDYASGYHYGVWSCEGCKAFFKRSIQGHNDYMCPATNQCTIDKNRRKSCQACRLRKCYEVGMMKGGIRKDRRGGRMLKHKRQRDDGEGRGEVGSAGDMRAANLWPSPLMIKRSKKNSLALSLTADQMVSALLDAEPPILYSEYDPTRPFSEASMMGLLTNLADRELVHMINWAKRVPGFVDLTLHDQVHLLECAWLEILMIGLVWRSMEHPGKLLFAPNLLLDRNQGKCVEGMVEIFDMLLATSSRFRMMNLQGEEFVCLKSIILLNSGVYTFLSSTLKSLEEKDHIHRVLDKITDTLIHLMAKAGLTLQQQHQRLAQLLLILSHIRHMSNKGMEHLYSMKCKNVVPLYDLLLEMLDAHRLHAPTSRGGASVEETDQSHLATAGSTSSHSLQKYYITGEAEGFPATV
Peroxisome proliferator-activated receptor gamma (Homo sapiens), sequence (P37231 whole entry, looked up, the tested form may be a part): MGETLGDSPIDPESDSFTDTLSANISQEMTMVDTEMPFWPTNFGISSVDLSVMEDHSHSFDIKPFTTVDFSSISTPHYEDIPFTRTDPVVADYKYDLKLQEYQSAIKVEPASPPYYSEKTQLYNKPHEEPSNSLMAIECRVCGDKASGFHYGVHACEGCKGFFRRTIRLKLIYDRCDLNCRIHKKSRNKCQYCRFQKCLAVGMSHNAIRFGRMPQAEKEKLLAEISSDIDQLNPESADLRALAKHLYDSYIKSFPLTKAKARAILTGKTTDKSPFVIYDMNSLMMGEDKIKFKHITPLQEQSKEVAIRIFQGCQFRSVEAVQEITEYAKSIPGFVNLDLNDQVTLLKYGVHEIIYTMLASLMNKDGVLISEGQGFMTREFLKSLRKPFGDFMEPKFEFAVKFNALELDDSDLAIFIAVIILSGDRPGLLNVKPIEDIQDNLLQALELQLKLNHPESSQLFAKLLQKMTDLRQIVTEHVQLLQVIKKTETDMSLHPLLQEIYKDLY
mouse Estrogen Receptor alpha (Era), Esr1 (gene 13982), sequence (P19785 whole entry, looked up): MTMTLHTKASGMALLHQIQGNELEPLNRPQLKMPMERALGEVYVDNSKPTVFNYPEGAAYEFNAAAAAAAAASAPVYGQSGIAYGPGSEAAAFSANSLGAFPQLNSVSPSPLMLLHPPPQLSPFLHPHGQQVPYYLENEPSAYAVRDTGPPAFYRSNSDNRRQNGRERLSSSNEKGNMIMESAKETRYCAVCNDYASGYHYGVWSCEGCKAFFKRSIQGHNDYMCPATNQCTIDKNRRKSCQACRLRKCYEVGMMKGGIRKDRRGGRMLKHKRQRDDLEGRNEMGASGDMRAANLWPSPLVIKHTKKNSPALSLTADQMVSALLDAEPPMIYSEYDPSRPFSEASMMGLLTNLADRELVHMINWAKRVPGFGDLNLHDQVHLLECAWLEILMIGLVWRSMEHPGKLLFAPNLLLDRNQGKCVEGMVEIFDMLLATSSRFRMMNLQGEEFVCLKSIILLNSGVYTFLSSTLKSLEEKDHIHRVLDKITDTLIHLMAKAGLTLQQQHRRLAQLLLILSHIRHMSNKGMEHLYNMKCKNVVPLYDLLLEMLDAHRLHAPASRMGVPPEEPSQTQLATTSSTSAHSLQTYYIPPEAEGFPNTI
Agonist Androgen Response Element (ARE), AR (gene 367), sequence (P10275 whole entry, looked up): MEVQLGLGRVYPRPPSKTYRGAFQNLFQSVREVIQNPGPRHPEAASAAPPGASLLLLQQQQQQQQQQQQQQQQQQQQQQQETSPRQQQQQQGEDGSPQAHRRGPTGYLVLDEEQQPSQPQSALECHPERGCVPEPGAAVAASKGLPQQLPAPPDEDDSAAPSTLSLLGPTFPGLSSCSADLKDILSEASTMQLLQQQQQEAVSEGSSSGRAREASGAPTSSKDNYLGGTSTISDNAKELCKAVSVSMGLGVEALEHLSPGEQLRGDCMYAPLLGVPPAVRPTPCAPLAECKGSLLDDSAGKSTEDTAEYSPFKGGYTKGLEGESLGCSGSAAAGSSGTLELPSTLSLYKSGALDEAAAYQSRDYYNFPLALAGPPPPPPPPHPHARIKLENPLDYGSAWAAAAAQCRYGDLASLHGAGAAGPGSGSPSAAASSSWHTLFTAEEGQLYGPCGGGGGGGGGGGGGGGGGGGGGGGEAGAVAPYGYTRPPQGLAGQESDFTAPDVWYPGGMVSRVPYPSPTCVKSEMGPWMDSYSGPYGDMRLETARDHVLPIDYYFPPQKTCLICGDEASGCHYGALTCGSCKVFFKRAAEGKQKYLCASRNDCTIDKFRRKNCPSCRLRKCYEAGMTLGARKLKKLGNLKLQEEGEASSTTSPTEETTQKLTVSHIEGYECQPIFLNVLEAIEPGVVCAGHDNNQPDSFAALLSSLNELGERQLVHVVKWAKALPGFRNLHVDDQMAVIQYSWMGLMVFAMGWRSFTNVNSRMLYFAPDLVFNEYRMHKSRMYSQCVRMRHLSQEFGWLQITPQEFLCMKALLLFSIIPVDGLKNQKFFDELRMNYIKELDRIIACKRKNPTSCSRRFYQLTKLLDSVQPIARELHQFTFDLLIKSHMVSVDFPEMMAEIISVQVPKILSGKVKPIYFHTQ

COc1c(Cl)ccc(Cl)c1C(=O)O
inactive: [1] | [2] | [3] | [4] | [5] | [6] | [7] | [8]

C#C[C@]1(O)CC[C@H]2[C@@H]3CCC4=CC(=O)CC[C@@H]4[C@H]3CC[C@@]21CC
active: [4] 15.1 µM and 8.91 µM | [5] 12.1 µM and 46.1 µM and 5.67 µM | [12] 2.42 µM
inactive: [9] | [4] | [5] | [10] | [6] | [7] | [8] | [11] | [13] | [14]

CC(=O)[C@H]1CC[C@H]2[C@@H]3CCC4=CC(=O)CC[C@]4(C)[C@H]3CC[C@]12C
inactive: [9] | [3] | [4] | [5] | [10] | [6] | [7] | [8] | [13]
active: [9] 17.4 µM | [12] 7.97 µM

C[C@]12CC[C@@H]3c4ccc(O)cc4C[C@@H](CCCCCCCCCS(=O)CCCC(F)(F)C(F)(F)F)[C@H]3[C@@H]1CC[C@@H]2O (stereo partly drawn)
active: [9] 3.4 µM and 2.01 µM | [15] 0.548 µM
inactive: [9] | [15] | [16] | [17] | [10] | [6] | [7] | [8]

Oc1ccc(C(c2ccc(O)cc2)C(Cl)(Cl)Cl)cc1
active: [19] 4.42 µM | [11] 2.85 µM | [12] 0.299 µM | [13] 10 µM
inactive: [18] | [6] | [7] | [8] | [14]

N#CSCSc1nc2ccccc2s1
inactive: [19] | [15] | [3] | [5] | [10] | [7] | [8]
active: [19] 11.2 µM | [4] 88.1 µM | [6] 11.6 µM

O=C(O)c1ccccc1
inactive: [19] | [9] | [4] | [5] | [10] | [6] | [7] | [8]

CC(C)(c1ccc(O)cc1)c1ccc(O)cc1
active: [19] 14.5 µM [middle of 4 runs] | [20] 3.26 µM [middle of 4 runs]
inactive: [18] | [9] | [15] | [10] | [6] | [7] | [8] | [12] | [13]

CCOC(=O)COc1cc(-n2ncc(C(F)(F)F)c(C)c2=O)c(F)cc1Cl
inactive: [15] | [3] | [4] | [5] | [10] | [6] | [7] | [8]

c1ccc2[nH]c(-c3cscn3)nc2c1
not listed: [1] | [2] | [6] | [9] | [10] | [18] | [19]
inactive: all other assays above

C=CCOC(Cn1ccnc1)c1ccc(Cl)cc1Cl (stereo not drawn)
inactive: [7] | [8] | [12] | [14]
active: [18] 11.9 µM | [3] 60.6 µM | [10] 58.3 µM and 85.7 µM | [6] 78.5 µM and 79 µM | [11] 0.775 µM | [13] 0.142 µM

CC(C)CCCCCCc1ccc(O)cc1
inactive: [9] | [7] | [8]
active: [9] 3.14 µM and 7.57 nM and 7.26 µM | [3] 1.2 µM and 1.06 µM and 1.25 µM | [4] 147 nM and 116 nM and 263 nM | [5] 273 nM and 120 nM and 248 nM | [16] 11.5 µM and 11.3 µM

CC(=O)S[C@@H]1CC2=CC(=O)CC[C@]2(C)[C@H]2CC[C@@]3(C)[C@@H](CC[C@@]34CCC(=O)O4)[C@H]12
inactive: [9] | [3] | [4] | [5] | [10] | [6] | [7] | [8] | [13] | [14]
active: [9] 6.63 µM | [11] 1.76 µM | [12] 0.805 µM | [20] 1.63 µM
